Source: PubChem BioAssay (National Center for Advancing Translational Sciences (NCATS))
Only some compounds are listed: those with a hit (about 2.7% of all), similar ones and a draw of the others.
LDHA block: qHTS assay for inhibitors of human lactate dehydrogenase; L-lactate dehydrogenase A chain (Homo sapiens), P00338; purified LDHA, NADH/diaphorase-resazurin fluorescence; active compounds read low; activity change, % (values are at about 110 or 230 µM); actives 0.15% (n = 480,000); AID 1347041, 2019; in the data active means activity change below about -30%; inconclusive means mostly about -25% to -30%;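 further: plate controls were DMSO wells for no effect and wells without enzyme for full effect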
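Resorufin fluorescence (ex540/em590), read at 0 and 20 min after diaphorase/resazurin addition, reports the NADH left after a 5 min room-temperature reaction of 2 nM human LDH5 with 0.06 mM NADH and 0.2 mM pyruvate.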
Nrf2 inh: Nrf2 qHTS screen for inhibitors; A549 ARE-Fluc reporter, luciferase luminescence, 18-24 h; Potency, µM (doses to about 46 µM), for the others: at the top dose activity change, negative = inhibition, actives largely listed as inhibitors; actives 2.1% (n = 360,000); AID 504444, 2011; further: potency means the concentration at half of the fitted maximal effect; on the % scale 0 is the no-effect control and ±100 the full control effect; nearly all actives have a fitted effect of over 60% in size
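Quantitative HTS in A549 cells stably bearing an antioxidant response element-firefly luciferase construct. Inhibition of Nrf2-driven transcription was scored by luminescence after 18-24 h of compound exposure at 37 °C.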
ALOX12 inh: Primary qHTS assay for inhibitors of human arachidonate 12S-lipoxygenase (ALOX12): Round 2 | actives 1.1% (n = 580,000) | Potency, µM (series often up to 108 µM), without a hit: top-dose activity change, negative = inhibition, hits mostly inhibitors | AID 1671190, 2021 | Polyunsaturated fatty acid lipoxygenase ALOX12 (Homo sapiens), P18054 | purified 12hLO, xylenol orange hydroperoxide absorbance; further: potency means the concentration at half of the fitted maximal effect; on the % scale 0 is the no-effect control and ±100 the full control effect
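Purified human 12hLO (150 nM final) in 25 mM Hepes, 0.01% Triton X-100, pH 7.0 was preincubated 15 min at room temperature with compound. Then 40 uM arachidonic acid was added, 30 min. Hydroperoxide was read by Fe-XO absorbance ratio 573/405 nm.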
A549 viability: Nrf2 qHTS screen for inhibitors: counterscreen for cytotoxicity; A549 ARE-Fluc cells, CellTiter-Fluor viability, 18-24 h; Potency, µM (series often up to 46 µM), for the others: at the highest dose activity change, negative = cytotoxicity, most hits filed as inhibitors; actives 0.16% (n = 390,000); AID 504648, 2011; further: potency means the concentration at half of the fitted maximal effect; on the % scale 0 is the no-effect control and ±100 the full control effect
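Cytotoxicity counterscreen: CellTiter-Fluor fluorescence was measured in A549 ARE_Fluc cells after 18-24 h of compound exposure in a concentration series. The subsequent BugLite luminescent read reports ARE-luciferase activity.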
mIDH1 inhibitor: qHTS for Inhibitors of mutant isocitrate dehydrogenase 1 (IDH1): qHTS | Isocitrate dehydrogenase [NADP] cytoplasmic (Homo sapiens), O75874 | IDH1-R132H enzyme, NADPH consumption, diaphorase/resazurin fluorescence | Potency, µM (series often up to 76.6 µM), for inactives: at the highest dose activity change, negative = inhibition, hits mostly inhibitors | actives 0.093% (n = 390,000) | AID 602179, 2012; further: potency means the concentration at half of the fitted maximal effect; on the % scale 0 is the no-effect control and ±100 the full control effect; nearly all actives have a fitted effect of over 65% in size
Target sequence (O75874 whole entry R132H, stated change not applied): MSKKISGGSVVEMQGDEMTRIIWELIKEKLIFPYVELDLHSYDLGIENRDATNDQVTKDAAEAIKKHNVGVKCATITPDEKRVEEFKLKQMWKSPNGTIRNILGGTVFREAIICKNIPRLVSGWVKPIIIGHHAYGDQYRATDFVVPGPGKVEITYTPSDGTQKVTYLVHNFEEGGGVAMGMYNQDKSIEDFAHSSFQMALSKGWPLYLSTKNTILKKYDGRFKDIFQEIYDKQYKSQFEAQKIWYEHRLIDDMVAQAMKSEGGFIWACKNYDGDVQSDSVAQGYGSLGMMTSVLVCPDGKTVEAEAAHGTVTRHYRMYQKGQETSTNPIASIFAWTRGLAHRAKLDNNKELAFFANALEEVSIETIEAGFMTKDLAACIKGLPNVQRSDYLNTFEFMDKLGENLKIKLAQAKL
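IDH1-R132H (0.5 ug/mL) preincubated 30 min with compound, then NADPH (0.016 mM) and alpha-KG (2 mM) added; 80 min at RT, pH 7.5. Remaining NADPH coupled via diaphorase/resazurin to fluorescence (540/590 nm); concentration-response curves normalized to no-enzyme control.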
Nrf2 activator: qHTS of Nrf2 Activators. Potency, µM (top dose mostly 46.1 µM), for the others: at the top dose activation, actives largely listed as activators. AREc32 ARE-luciferase reporter (MCF7-derived line), luminescence, 24 h. actives 0.31% (n = 410,000); further: potency means the concentration at half of the fitted maximal effect; % of control where 0% means no effect; nearly all actives have a fitted effect of over 65% in size
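Steps: seed AREc32_Fluc cells (1000/well, 5% FBS OPTI-MEM); incubate overnight at 37 deg C; add 23 nL compound; incubate 24 hr; add Steady-Glo; hold 30 min RT; read luminescence.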
Numbers without * were called inactive; ? = inconclusive; / = no result given; [ ] = dose if it differs, or a comment. Unless noted, the call rests on the fitted dose curve; in most records, active means well fitted curve in the direction sought with a large enough effect; inconclusive means small, poorly fitted or top-dose-only effect, or another doubt; inactive means no such curve, though single readings can be large; an effect the other way counts as inactive or inconclusive.

SMILES	LDHA block	Nrf2 inh	ALOX12 inh	A549 viability	mIDH1 inhibitor	Nrf2 activator
COc1cc(OC)c(C2=CCN(C(=O)C(C)Oc3ccc(Br)cc3)CC2)c(OC)c1 (stereo not drawn)	2	/	-21%	/	/	/
Cc1ccc(S(=O)(=O)N(C(=O)c2ccco2)c2cc3sc(=O)oc3c3ccccc23)cc1	28	2%	28µM*	1%	8%	4%[9.22 µM]
Cc1ccc(S(=O)(=O)CCCS(=O)(=O)c2ccc(C)cc2)cc1	-4	12%	-23%	-2%	11%	-1%
Cc1cc(S(=O)(=O)Nc2ccc(Cl)c(C(F)(F)F)c2)sc1C(=O)O	-17	/	?	/	/	/
O=C(COc1cccc(NC(=O)c2cccc([N+](=O)[O-])c2)c1)c1ccc(F)cc1	0	?	93%	-10%	2%	0%
COCCNC(=O)Cn1cc(S(=O)(=O)Cc2ccc(F)cc2)c2ccccc21	0	/	1%	/	/	/
CCCNC(=O)Nc1ccc2c(c1)N(C)C(=O)c1ccccc1S2	-14	-24%	18%	11%	-7%	0%
O=C(NC1CCOCC1)c1ccnc(-c2nnc3ccc(Nc4ccccc4)nn23)c1	/	/	-7%[176 µM]	/	/	/
C=CCOC(=O)Nc1snnc1C	-4	/	15%	3%	-5%	0%
COc1ccc(CCNC(=O)COc2ccc(N(C)S(=O)(=O)c3ccc(C)cc3)cc2)cc1OC	-5	26µM*	-13%	-3%	-7%	2%
Cc1[nH]c2ccccc2c1C(c1ccc(F)cc1)c1c(C)[nH]c2ccccc12	13	/	?	/	/	/
Cc1nn2c3c(cnc2c1-c1ccccc1)C(=O)CC(c1ccccc1)C3 (stereo not drawn)	-4	?	-1%	3%	11%	0%
CCCOc1ccc(C(=O)NNC(=S)NC(=O)c2cc(-c3ccc(Cl)cc3)nc3ccccc23)cc1	-6	4.6µM*	?	-18%	-4%	1%
CC1(C)CC(=O)C(C(C2=C(O)CC(C)(C)CC2=O)c2ccc(Br)s2)C(=O)C1 (stereo not drawn)	1	2%	16µM*	0%	4%	8%
CNc1c(NC(=O)Nc2ccc(F)cc2)c(=O)oc2ccccc12	5	/	10µM*	/	/	/
COc1cccc(NC(=O)CN(C)C(=O)CCC(=O)c2cc(C)sc2C)c1	-9	-19%	-4%	-7%	-6%	0%
CC1=C[C@@H](CN2CCCCC2)[C@H](C(C)C)C[C@H]1Cc1nnc(-c2cncn2C)o1	/	/	15%[176 µM]	/	/	/
O=C(Cn1nc(C(=O)O)c2ccccc2c1=O)Nc1ccccc1	-15	/	?	/	/	/
COc1ccc(/C=C2/C(=O)N(c3nc4ccccc4s3)N=C2CSc2ccc(Cl)cc2)cc1	-17	12%	5µM*	-2%	7%	0%
Cc1ccccc1-n1nc(CSc2nc3ccccc3[nH]2)c(-c2ccccc2)c1N	1	23µM*	-12%	-27%	1%	0%
C=C(C)CSc1nc2c(c(=O)[nH]c(=O)n2C)n1Cc1ccccc1	-3	5.8µM*	?	6%	-1%	2%
COc1ccc(C(=O)Oc2cc(/C=N/NC(N)=S)ccc2OC)cc1	-4	-5%	32µM*	2%	-8%	5%
C=CC[C@@H](CC(=O)N[C@@H](CO)Cc1ccccc1)C(=O)N[C@@H](COC(=O)[C@@H](CC=C)CC(=O)OC(C)(C)C)Cc1c[nH]c2ccccc12	5	5%	?	-15%	19%	9%
COc1ccc(C)cc1Nc1nc(N)c(C(=O)c2cccc(Br)c2)s1	11	/	-7%	/	/	/
CCOC(=O)Cc1cc(=O)n2[nH]c(NCc3cccc(C)c3)nc2n1	-5	/	?	/	/	/
SMILES	LDHA block	Nrf2 inh	ALOX12 inh	A549 viability	mIDH1 inhibitor	Nrf2 activator
Cc1ccc(-n2nc3ccc(N)cc3n2)cc1C	10	?	45µM*	-2%	12%	1%
O=C(NCC(c1ccco1)N1CCc2ccccc2C1)c1ccc(Cl)c([N+](=O)[O-])c1 (stereo not drawn)	-7	13%	?	-4%	-1%	21%
CC(C)S(=O)(=O)c1oc(-c2cccs2)nc1S(=O)(=O)c1ccc(F)cc1	-2	18µM*	1%	?	36%	-6%
C=CCN1CCN(c2nc3c(c(=O)[nH]c(=O)n3C)n2Cc2ccc(Cl)c(Cl)c2)CC1	3	/	-3%	/	/	/
O=c1cc(CN2CCCCC2c2ccccn2)[nH]c2ccc(F)cc12 (stereo not drawn)	/	/	7.9µM*	/	/	/
Cc1cc(/C=C2/SC(=S)N(c3cccc(Cl)c3)C2=O)c(C)n1-c1cccnc1	2	?	?	-15%	-1%	4%
CS(=O)(=O)Nc1cccc2cccnc12	14	22%	347%	10%	7%	?
COc1ccc(C2CC(c3ccccc3)Oc3cc(C)cc(C)c32)cc1 (stereo not drawn)	/	15%	/	23%	/	/
Cc1[nH]c2ccccc2c1/C=C/c1c[nH]c2ccccc12	-3	/	/	/	/	/
C=CCn1cc(CN(Cc2ccco2)Cc2cccs2)c(C)n1	/	/	13µM*	/	/	/
Cc1ccc(-n2c(O)c(/C=N/Nc3ccc(S(=O)(=O)N4CCOCC4)cc3[N+](=O)[O-])c3ccccc3c2=O)c(C)c1	-5	18µM*	-24%	?	5%	14%
COc1cc(C(=O)N(CC#N)C2CC2)cc(OC)c1C	7	/	-26%	/	/	/
CC(=O)Nc1ccc(S(=O)(=O)Oc2ccc(C(=S)N3CCCCC3)cc2)cc1	-5	21µM*	?	-17%	-3%	1%
CN(c1ccccc1)S(=O)(=O)c1cccc(NC(=O)C2=NN(c3ccccc3)C(=O)CC2)c1	1	21µM*	-15%	-15%	3%	4%
COc1ccc(-c2c(-c3ccc(OCCN4CCOCC4)cc3O)n[nH]c2C)cc1	8	/	?	/	/	/
CCOCCCNC(=O)CSCc1nc(-c2cccc(OC)c2)oc1C	-1	/	-5%	/	/	/
CCCCNC(=S)Nc1ccc([N+](=O)[O-])cc1	-6	18µM*	?	?	2%	2%
CCOCCCNC(=O)CSCc1nc(-c2ccc(C)cc2)oc1C	-34*	/	-20%	/	/	/
